What all share (design): scale not given: direction of the effect not stated beside the values
In assay [1] the target is Protein translocase subunit SecA (Escherichia coli (strain K12)) (UniProt P10408). The experiment in a line: Assay to Identify E. coli SecA ATPase Inhibitors. It is filed as functional. Conditions: 30 µM.
In assay [2] the target is T1, Ubiquitin-activating enzyme e1, putative (Leishmania donovani (strain BPK282A1)) (UniProt E9BSI1).
T1 sequence (whole entry): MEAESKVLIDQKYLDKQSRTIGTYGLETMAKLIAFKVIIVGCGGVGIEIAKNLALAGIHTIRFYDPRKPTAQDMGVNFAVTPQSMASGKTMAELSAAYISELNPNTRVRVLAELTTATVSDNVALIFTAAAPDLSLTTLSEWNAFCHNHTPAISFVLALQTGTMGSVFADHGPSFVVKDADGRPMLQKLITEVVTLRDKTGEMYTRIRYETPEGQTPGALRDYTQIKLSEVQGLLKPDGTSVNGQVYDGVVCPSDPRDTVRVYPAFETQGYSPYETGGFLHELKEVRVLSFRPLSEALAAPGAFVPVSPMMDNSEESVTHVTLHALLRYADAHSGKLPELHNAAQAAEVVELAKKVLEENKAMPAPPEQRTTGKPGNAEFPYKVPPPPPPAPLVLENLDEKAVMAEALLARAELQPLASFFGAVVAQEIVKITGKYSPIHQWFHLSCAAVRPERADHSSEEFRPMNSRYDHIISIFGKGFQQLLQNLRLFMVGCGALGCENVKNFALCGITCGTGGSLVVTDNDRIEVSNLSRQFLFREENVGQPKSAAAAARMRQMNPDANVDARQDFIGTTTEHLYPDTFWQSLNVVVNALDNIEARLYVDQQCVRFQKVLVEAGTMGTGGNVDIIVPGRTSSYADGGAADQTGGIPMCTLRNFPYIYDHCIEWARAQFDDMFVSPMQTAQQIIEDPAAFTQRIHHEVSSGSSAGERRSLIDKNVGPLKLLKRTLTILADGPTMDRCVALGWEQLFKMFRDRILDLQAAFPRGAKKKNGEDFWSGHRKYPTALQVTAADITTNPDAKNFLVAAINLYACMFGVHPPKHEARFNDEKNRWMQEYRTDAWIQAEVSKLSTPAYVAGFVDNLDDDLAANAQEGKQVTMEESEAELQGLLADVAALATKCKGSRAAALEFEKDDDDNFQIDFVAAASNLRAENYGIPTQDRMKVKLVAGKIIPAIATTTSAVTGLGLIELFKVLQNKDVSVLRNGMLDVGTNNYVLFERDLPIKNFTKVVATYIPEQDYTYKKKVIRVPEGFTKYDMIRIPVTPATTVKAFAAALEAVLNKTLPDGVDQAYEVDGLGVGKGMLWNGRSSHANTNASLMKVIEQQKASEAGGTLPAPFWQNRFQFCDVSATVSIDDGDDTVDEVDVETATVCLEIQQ
The experiment in a line: Leishmania donovani Ubiquitin Activating Enzyme (LdE1). In kind it is functional. Conditions: 30 µM.

Assay [3] concerns the target AMP-activated protein kinase, AMPK (Homo sapiens) (UniProt P54646+O43741+P54619+Q9UGJ0+Q9Y478+Q13131+Q9UGI9). The experiment in a line: AMP-dependent Kinase enzyme assay. An in vitro enzyme assay that detects ADP turnover that is directly proportional to AMPK activity. This uses naive AMPK that is activated during the assay with MK-8722. It is filed as functional. The settings on record: 30 µM.

Assay [4] has as its target Sialic acid-binding Ig-like lectin 9 (Homo sapiens) (UniProt Q9Y336). Kind of assay: Hs-Siglec9 ALPHAscreen SOP 20170721. The settings on record: 10 µM. (In general: Alpha assays give light when donor and acceptor beads are brought close together.)
Another assay deals with Trypanosoma cruzi. The experiment in a line: Trypanosoma cruzi phosphomannomutase and mannose-1-phosphate guanylyltransferase assay. It is filed as functional. Conditions: 10 µM.
The target of assay [5] is T2, Arginase-2, mitochondrial (Homo sapiens) (UniProt P78540).
T2 sequence (whole entry): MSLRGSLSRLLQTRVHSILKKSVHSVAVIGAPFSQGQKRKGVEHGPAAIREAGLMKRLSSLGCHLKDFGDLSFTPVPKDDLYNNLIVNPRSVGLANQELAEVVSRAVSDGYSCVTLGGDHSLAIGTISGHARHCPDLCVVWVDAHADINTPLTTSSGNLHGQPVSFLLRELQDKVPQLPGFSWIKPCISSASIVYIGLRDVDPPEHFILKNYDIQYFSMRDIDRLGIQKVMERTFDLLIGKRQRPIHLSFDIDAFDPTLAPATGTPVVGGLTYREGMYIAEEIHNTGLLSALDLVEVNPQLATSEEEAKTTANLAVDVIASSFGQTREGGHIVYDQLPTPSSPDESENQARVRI
The experiment in a line: in vitro enzyme assay to detect the production of urea directly proportional to the activity of Arginase II. Further: in the data most compounds retested in dose-response had high values. It is filed as functional. The settings on record: 33.3 µM.

The target in assay [6] is T3, Proteasome subunit beta (Trypanosoma cruzi) (UniProt O96673).
T3 sequence (whole entry): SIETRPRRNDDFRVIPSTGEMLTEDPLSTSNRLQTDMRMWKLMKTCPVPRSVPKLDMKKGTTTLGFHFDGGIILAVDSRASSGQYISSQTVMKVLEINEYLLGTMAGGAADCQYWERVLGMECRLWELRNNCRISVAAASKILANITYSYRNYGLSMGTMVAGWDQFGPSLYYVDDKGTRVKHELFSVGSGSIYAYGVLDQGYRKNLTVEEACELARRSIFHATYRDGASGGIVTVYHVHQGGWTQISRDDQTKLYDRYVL
The experiment in a line: Trypanosoma cruzi proteasome chymotrypsin-like activity (TcProtChymo) assay. Further: in the data most compounds retested in dose-response had high values. In kind it is functional. Conditions: 9.37 µM.

The species named for another assay is Homo sapiens. The experiment in a line: To identify inhibition of the IFN signalling (Jak-Stat) pathway via expression of an eGFP reporter gene under the control of an IFN-stimulated response element (ISRE) containing MxA promoter. It is filed as functional. Conditions: 30 µM. On the technique in general: Reporter assays use an easily measured gene product as a stand-in for the process of interest.

The target of assay [7] is T4, Tyrosyl-tRNA synthetase, putative (Trypanosoma cruzi (strain CL Brener)) (UniProt Q4DSP6).
T4 sequence (whole entry): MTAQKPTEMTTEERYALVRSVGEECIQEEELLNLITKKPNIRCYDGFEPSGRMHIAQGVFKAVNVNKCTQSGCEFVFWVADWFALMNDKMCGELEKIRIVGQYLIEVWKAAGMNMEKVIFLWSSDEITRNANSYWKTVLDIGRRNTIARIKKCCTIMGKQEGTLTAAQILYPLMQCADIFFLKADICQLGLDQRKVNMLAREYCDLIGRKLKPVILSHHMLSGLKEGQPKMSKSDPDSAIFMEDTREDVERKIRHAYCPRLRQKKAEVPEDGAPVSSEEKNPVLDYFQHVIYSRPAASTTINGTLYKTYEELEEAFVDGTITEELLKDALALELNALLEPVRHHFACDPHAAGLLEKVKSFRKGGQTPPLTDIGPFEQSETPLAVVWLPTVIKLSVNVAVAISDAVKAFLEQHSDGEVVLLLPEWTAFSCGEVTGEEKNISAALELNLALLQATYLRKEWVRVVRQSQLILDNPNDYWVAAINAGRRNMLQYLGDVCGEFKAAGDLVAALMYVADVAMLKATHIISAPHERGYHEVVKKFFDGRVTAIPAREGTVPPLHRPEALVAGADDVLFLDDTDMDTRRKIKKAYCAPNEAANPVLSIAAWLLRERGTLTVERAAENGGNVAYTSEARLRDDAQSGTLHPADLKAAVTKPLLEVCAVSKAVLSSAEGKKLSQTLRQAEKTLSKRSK
Kind of assay: Trypanosoma cruzi tyrosyl tRNA synthetase (TcYRS) _High Tyrosine SOP. Further: in the data most compounds retested in dose-response had high values. In kind it is functional. The settings on record: 30 µM.

The target in assay [8] is T4, Tyrosyl-tRNA synthetase, putative (Trypanosoma cruzi (strain CL Brener)). Kind of assay: Trypanosoma cruzi tyrosyl tRNA synthetase (TcYRS) SOP. In kind it is functional. The settings on record: 30 µM.
For assay [9], the target named is Chromo domain-containing protein 1 (Saccharomyces cerevisiae (strain ATCC 204508 / S288c) (Baker's yeast)) (UniProt P32657). Kind of assay: ScCHD-1 Enzyme Inhibition Assay. Further: in the data most compounds retested in dose-response had high values. It is filed as functional. Conditions: 30 µM.

For some of these results: Entries with a potency or affinity are not part of this list.

Chain of Protein translocase subunit SecA (Escherichia coli (strain K12)) (P10408 whole entry): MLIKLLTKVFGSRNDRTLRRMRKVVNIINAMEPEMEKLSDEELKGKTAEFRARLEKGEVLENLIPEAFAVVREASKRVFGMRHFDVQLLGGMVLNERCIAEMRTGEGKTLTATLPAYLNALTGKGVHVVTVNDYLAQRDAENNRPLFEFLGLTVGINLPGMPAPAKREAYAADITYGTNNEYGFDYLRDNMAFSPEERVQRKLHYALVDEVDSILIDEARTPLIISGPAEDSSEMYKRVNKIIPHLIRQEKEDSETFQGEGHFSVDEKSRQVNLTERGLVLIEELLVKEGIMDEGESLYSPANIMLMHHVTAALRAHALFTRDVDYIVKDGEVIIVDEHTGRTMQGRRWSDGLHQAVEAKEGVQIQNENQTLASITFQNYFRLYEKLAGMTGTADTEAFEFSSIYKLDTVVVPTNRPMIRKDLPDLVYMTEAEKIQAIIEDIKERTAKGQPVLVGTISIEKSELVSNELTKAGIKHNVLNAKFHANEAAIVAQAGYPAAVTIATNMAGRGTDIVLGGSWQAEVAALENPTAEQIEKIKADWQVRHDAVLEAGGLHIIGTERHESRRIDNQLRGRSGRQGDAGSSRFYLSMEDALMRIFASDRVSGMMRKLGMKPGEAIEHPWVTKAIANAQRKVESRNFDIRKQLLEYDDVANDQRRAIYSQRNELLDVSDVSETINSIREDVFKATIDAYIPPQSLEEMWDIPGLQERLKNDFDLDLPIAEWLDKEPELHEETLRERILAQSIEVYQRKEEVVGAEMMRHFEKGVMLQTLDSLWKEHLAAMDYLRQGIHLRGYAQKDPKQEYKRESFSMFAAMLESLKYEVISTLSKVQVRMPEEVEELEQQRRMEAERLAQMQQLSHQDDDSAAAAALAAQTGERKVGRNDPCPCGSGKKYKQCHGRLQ
Chain of Sialic acid-binding Ig-like lectin 9 (Homo sapiens) (Q9Y336 whole entry): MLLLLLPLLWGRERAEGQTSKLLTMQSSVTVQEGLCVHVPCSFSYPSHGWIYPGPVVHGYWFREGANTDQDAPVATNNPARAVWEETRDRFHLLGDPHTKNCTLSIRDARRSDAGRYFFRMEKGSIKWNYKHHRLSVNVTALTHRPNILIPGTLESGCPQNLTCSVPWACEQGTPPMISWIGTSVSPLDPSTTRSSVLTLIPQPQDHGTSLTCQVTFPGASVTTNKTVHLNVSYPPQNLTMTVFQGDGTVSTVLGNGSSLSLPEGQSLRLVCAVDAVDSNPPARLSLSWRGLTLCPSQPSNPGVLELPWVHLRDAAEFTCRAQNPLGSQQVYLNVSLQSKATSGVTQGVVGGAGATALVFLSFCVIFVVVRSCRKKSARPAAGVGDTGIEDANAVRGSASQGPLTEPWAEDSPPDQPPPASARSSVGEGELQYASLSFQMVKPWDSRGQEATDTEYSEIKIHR
Chain of Chromo domain-containing protein 1 (Saccharomyces cerevisiae (strain ATCC 204508 / S288c) (Baker's yeast)) (P32657 whole entry, the tested form may be a part): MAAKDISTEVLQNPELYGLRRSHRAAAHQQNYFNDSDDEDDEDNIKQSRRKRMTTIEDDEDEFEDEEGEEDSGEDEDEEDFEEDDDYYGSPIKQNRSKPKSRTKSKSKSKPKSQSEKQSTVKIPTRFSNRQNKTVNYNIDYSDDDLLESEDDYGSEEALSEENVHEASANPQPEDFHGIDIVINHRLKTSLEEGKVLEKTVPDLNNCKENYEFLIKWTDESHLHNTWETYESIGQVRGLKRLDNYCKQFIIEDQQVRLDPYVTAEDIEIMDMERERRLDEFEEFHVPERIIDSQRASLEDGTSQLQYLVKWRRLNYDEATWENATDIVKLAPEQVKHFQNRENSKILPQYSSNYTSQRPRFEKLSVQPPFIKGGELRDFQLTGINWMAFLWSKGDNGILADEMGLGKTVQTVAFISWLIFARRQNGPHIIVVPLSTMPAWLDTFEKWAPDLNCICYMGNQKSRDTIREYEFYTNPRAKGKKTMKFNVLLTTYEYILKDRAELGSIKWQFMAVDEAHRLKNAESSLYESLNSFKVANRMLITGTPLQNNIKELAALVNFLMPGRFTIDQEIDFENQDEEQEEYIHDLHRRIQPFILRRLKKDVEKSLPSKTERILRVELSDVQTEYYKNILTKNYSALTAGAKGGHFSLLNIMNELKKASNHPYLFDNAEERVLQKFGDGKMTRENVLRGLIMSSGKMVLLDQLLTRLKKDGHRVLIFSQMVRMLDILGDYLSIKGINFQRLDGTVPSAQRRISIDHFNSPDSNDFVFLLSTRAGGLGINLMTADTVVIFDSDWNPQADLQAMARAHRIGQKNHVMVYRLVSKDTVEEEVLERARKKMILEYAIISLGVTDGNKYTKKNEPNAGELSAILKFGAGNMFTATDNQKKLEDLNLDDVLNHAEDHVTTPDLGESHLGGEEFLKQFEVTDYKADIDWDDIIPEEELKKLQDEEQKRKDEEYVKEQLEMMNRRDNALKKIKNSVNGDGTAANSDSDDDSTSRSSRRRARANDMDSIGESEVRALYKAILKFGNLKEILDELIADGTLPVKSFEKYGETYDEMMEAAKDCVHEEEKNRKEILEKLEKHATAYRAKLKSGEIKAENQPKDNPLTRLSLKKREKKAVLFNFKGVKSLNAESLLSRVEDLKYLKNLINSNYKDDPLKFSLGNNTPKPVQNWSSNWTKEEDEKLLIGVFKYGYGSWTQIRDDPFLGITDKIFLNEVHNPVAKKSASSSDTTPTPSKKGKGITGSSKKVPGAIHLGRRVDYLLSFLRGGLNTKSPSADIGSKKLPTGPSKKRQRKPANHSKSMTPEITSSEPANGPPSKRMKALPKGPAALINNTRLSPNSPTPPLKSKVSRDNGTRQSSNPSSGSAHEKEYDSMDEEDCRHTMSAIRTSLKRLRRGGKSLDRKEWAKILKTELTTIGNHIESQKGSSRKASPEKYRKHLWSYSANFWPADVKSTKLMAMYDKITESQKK

As to `CNC(=O)[C@@]12CCO[C@@H]1CCN(S(=O)(=O)c1cccnc1)C2`, the Percent Effect is -5.53% in assay [1]; 10.8% in [2]; 0.489% in [3]; -1.11% in assay [4]; 4.99% in the assay on Trypanosoma cruzi; -3.5% in assay [5]. Besides, the Percent Effect in assay [6] came to 9.96%; in the assay listed under Homo sapiens, 4.96%; in assay [7], 5.41%; in [8] it was 12.8%; in assay [9], 0.201%.
For `Cn1cc(N2CCC3(CCN(Cc4nccs4)C3)C2=O)cn1` (stereo unspecified), the Percent Effect is -2.64% in assay [1]; 2.7% in assay [2]; 4.13% in assay [3]; -6.07% in assay [4]; -4.2% with Trypanosoma cruzi; 0.319% in [5]. The Percent Effect in [6] was 16.4%; in the assay filed under Homo sapiens, -1.48%; in assay [7] it was 4.32%; in [8], 10.3%; in assay [9], -0.716%.
As for `CS(=O)(=O)NC[C@]12COC[C@H]1CN(C(=O)Cc1ccccc1F)C2`, the Percent Effect in assay [1] is 0.295%; in assay [2], -101%; in [3], 5.66%; in assay [4], -7.42%; with Trypanosoma cruzi, -7.2%; in [5] it was -4.52%. Also, the Percent Effect is 6.44% in assay [6]; -5.85% in the assay listed under Homo sapiens; -125% in [7]; -232% in assay [8]; -6.07% in assay [9].
For the compound `CC(=O)NCCC1CCCCN1S(=O)(=O)c1cccc(C#N)c1` (stereo unspecified), the Percent Effect in [1] was -7.77%; in [2] it was 8.22%; in [3] it was 1.2%; in assay [4], 3.78%; with Trypanosoma cruzi, 1.98%; in assay [5] it was -2%. The Percent Effect in [6] amounted to 13.6%; in the assay listed under Homo sapiens, 4.41%; in assay [7] it was 2.08%; in assay [8], 8.64%; in [9], 0.784%.
Turning to `CCn1c(N)nc2cc(C(=O)NCc3ccccc3Cl)cnc21`, the Percent Effect in assay [1] is -5.22%; in assay [2] it was 8.22%; in assay [3] it was 1.39%; in assay [4] it was -1.08%; with Trypanosoma cruzi it was -0.196%; in assay [5] it was 5.91%. Besides, the Percent Effect was 14.9% in [6]; 5.03% in the assay filed under Homo sapiens; 7.53% in assay [7]; 17.5% in assay [8]; -4.29% in [9].
As to `CCN1CCN(C2CCN(Cc3nc(-c4ccoc4)no3)CC2)C1=O`, the Percent Effect in assay [1] was -8.04%; in assay [2] it was 2.6%; in assay [3], 7.03%; in [4], -5.89%; in the assay on Trypanosoma cruzi, -5.24%; in assay [5], 1.07%. The Percent Effect in assay [6] is 0.676%; in the assay filed under Homo sapiens it was 23.7%; in assay [7] it was 1.94%; in [8], 0%; in assay [9], -2.83%.
With `CN(C)c1cc2c(nn1)CCN(C(=O)C1Cc3ccccc3S1)C2` (stereo unspecified), the Percent Effect was -3.54% in [1]; 10.1% in assay [2]; -4.45% in [3]; 16% in assay [4]; 5.76% in the assay with Trypanosoma cruzi; 1.14% in assay [5]. Moreover, the Percent Effect is 8.27% in assay [6]; -10.7% in the assay filed under Homo sapiens; 7.39% in [7]; 11.4% in [8]; 9.74% in [9].
`CCCNC(=O)Cn1cc(-c2ccccc2)cn1`: the Percent Effect in assay [1] was -4.24%; in assay [2], 8.86%; in assay [3], 12.1%; in [4] it was -0.382%; in the assay on Trypanosoma cruzi, -5.64%; in assay [5] it was -0.645%. Also, the Percent Effect is 4.97% in [6]; 8.94% in the assay filed under Homo sapiens; 2.08% in assay [7]; 7.59% in assay [8]; -18.4% in assay [9].
For the compound `NS(=O)(=O)Cc1ccc(CNC(=O)NCC2CCOC2)cc1` (stereo unspecified), the Percent Effect in [1] was -1.97%; in assay [2], 7.79%; in [3], 5.79%; in assay [4], -1.36%; in the assay with Trypanosoma cruzi it was 1.86%; in assay [5], 3.58%. Also, the Percent Effect in [6] is 5.09%; in the assay filed under Homo sapiens, -5.41%; in assay [7] it was 2.86%; in assay [8] it was 18.8%; in assay [9] it was -8.13%.
In the case of `O=C(Cn1ccnc1)N1C[C@@H]2CC[C@H](Oc3ccccc3Cl)[C@@H]2C1`, the Percent Effect in [1] was -7.33%; in [2] it was -4.05%; in assay [3], 13.2%; in assay [4], 1.9%; with Trypanosoma cruzi, 0.198%; in [5] it was -3.94%. Also, the Percent Effect in [6] is -1.09%; in the assay listed under Homo sapiens, 31.6%; in assay [7] it was 0%; in assay [8], -1.3%; in assay [9], 1.94%.
Take `CCOC(C)c1nc(CN2CCNCC2)cs1` (stereo unspecified): the Percent Effect was -3% in assay [1]; -8.11% in assay [2]; -1.11% in assay [3]; 0.0763% in [4]; -3.09% in the assay with Trypanosoma cruzi; -5.24% in assay [5]. Also, the Percent Effect in assay [6] was 6.21%; in the assay filed under Homo sapiens it was 14.6%; in [7], -1.59%; in assay [8], -4.88%; in assay [9], -3.79%.

The values above are taken from ChEMBL document CHEMBL3988442, “University of Dundee, Small-Polar-MMV Screening Library” (2021).
